Laboratory results as given in PubChem BioAssay.
“And” between values parts separate entries of the source, which are not always exact repeats. Equal entries are not always repeated. The source made the active and inactive calls.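 Rule for the calls, unless noted: active = compounds whose cell count with miR-34 switched on is under 0.7 times the count with it off; inactive = the rest.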 Where a SMILES comes first, the peptide text is derived from it. [ ]: non-standard residue; d: D form. pGlu = O=C1CC[CH](C(=O)O)N1; Thz = O=C(O)[CH]1CSCN1

How the values were obtained:
[1] = sensitizers of A549 cells to miR-34 induction, primary screen, imaging, A549 dox-inducible miR-34, nuclei and caspase counts (AID 1347080); settings: A549 miR-34 inducible, Hoechst nuclei count, 48 h
[2] = survival rescue of mitochondrial mutant cells in low glucose, primary screen, MELAS cybrids, Rieske KO mouse fibroblasts, CellTiter-Glo (AID 1508586;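 active = mean z-score across replicates of 1.96 or higher in either the MELAS or the Rieske mutant cell line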;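 note: z relative to plate mean and SD of compound and empty wells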)
[3] = viability rescue of complex I mutant cybrids, primary screen, cell-based, galactose medium, ATP luminescence (AID 1645843;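 active = z-score of at least 1.8 in each of two replicates, scored against plate mean and spread of sample wells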;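 note: positive z means more ATP and so rescue of galactose-driven cybrid death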); settings: complex I mutant cybrid cells, 72 h, stronger effect = higher value
[4] = liver-stage malaria parasite growth inhibition, primary screen, cell-based, HepG2, luciferase luminescence, HepG2 viability (AID 624349; in the data active = parasite load remaining mostly below about 12%, no sharp cut-off; inactive = mostly above about 10%;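 note: 100% = mean of DMSO negative control wells on the same plate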); settings: P. berghei liver stage in HepG2, luciferase luminescence, concentration not given here; parasite load remaining: stronger effect = lower value; viability: measured here: HepG2 viability without parasites
[5] = target: NAD(+) hydrolase SARM1 (Homo sapiens) (UniProt Q6SZW1); assay: SARM1 TIR NADase inhibitors, cell lysate, NAD-Glo luminescence (AID 1508614;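 active = compound whose remaining NAD level is above about 45 nM, limit read from the data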;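 note: higher remaining NAD means stronger inhibition of SARM1 NADase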); settings: SAM-TIR HEK293T lysate NADase, at 1 µM, stronger effect = higher value
[6] = stronger effect = lower value, cell number ratio, induced over uninduced
[7] = measured here: relative caspase fold change +Dox/-Dox
[8] = measured here: total cells with miR-34 induction, stronger effect = lower value
[9] = measured here: total cells without miR-34 induction
[10] = MELAS cybrid survival, CellTiter-Glo 48 h, stronger effect = higher value
[11] = Rieske KO mouse fibroblast survival, CellTiter-Glo 72 h

Sequence of NAD(+) hydrolase SARM1 (Homo sapiens) (Q6SZW1 whole entry, looked up): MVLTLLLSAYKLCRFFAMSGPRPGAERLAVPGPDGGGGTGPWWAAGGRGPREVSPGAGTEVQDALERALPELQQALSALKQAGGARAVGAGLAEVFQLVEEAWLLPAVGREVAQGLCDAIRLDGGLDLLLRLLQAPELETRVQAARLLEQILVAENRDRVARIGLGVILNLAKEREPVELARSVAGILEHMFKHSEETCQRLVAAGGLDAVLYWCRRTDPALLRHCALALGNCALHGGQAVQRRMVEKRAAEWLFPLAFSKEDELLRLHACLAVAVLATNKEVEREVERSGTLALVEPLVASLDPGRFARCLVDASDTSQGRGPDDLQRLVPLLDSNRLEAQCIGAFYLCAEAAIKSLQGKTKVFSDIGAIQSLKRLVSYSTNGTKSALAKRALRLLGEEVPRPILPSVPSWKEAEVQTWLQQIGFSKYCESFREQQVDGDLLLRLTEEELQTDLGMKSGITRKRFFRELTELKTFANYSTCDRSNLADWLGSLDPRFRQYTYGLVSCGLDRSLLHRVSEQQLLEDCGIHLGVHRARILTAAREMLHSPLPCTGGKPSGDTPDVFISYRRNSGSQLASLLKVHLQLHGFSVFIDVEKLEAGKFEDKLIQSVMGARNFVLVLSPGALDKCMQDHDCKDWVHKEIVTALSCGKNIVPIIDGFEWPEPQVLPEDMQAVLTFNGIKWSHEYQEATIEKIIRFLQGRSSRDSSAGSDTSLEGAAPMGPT

| SMILES | fold change [1, 6] | fold change [1, 7] | cell count [1, 8] | cell count [1, 9] | z-score [2, 10] | z-score [2, 11] | z-score [3] | parasite load remaining [4] | viability [4] | remaining NAD [5] |
| --- | --- | --- | --- | --- | --- | --- | --- | --- | --- | --- |
| O=C1CCC(C(=O)N2CSCC2C(=O)O)N1 (stereo unspecified) ([pGlu]-[Thz]-OH; configuration not given here) | 0.957 (inactive) and 1 (inactive) | 1.75 and 0.634 | 9270 and 8110 | 9680 and 8100 | -0.302 (inactive) | -0.109 | 0.45 (inactive) | – | – | – |
| O=C(O)c1cccc2c(-c3ccccc3)c(-c3ccccc3)[nH]c12 | 0.883 (inactive) | 1.11 | 8700 | 9850 | -0.38 (inactive) | -0.101 | 0.98 (inactive) | – | – | – |
| O=C(O)C(C(=O)O)c1ccccc1 | 0.911 (inactive) | 0.169 | 8920 | 9780 | 0.44 (inactive) | -0.084 | 0.49 (inactive) | – | – | – |
| CCOC(=O)O[C@]1(C(=O)COC(=O)CC)CC[C@H]2[C@@H]3CCC4=CC(=O)C=C[C@]4(C)[C@H]3[C@@H](O)C[C@@]21C | 0.839 (inactive) | 0.816 | 5980 | 7130 | -0.565 (inactive) | 0.21 | – | 80.7% (inactive) | 80.3% | 10 nM (inactive) |
| NC(=O)c1c(NC(=O)C2CC2)sc2c1CCCC2 | 0.825 (inactive) | 0.622 | 7330 | 8890 | -0.327 (inactive) | 0.409 | 0.65 (inactive) | – | – | – |
| Cc1ccc(-n2cc(-c3nc4c(cnn4Cc4cccnc4)[nH]3)cn2)cc1 | 0.858 (inactive) | 2.02 | 7150 | 8340 | 0.697 (inactive) | 0.0385 | -0.445 (inactive) | – | – | – |
| Cc1cc(CN(C)C(=O)c2cc(-c3cnn(C(C)C)c3)nc3cc(F)ccc23)on1 | 0.883 (inactive) | 1.43 | 8520 | 9660 | -1.12 (inactive) | 0.385 | -0.48 (inactive) | – | – | – |
| Cn1c(=O)ccc2ccccc21 | 0.892 (inactive) | 0.453 | 8490 | 9520 | -0.16 (inactive) | 0.0614 | 0.32 (inactive) | – | – | – |
| NC(=O)NC(Cc1ccccc1)C(=O)O (stereo unspecified) | 0.889 (inactive) | 0.725 | 8700 | 9790 | -0.32 (inactive) | -0.255 | 0.66 (inactive) | – | – | – |
| Cn1nc(C(C)(C)C)cc1NC(=O)Cn1cc(-c2ccccc2N)cn1 | 0.913 (inactive) | 1.7 | 8250 | 9040 | 0.154 (inactive) | -0.442 | -0.46 (inactive) | – | – | – |
| c1cc(CN2CCN3CCCC3C2)n(-c2nccs2)c1 (stereo unspecified) | 0.908 (inactive) | 1.4 | 8290 | 9130 | 0.256 (inactive) | -0.144 | -0.595 (inactive) | – | – | – |
| CN1CCN(Cc2ccc3sccc3c2)CC1CCO (stereo unspecified) | 0.86 (inactive) | 1.5 | 8240 | 9580 | 0.0101 (inactive) | -0.424 | -0.48 (inactive) | – | – | – |
| COc1ccc(CN(C)C(=O)Nc2nc(-c3ccccc3)ns2)cc1 | 0.886 (inactive) | 1.46 | 6810 | 7690 | -0.0703 (inactive) | 0.35 | 0.77 (inactive) | – | – | – |
| O=C(O)COc1cccc2ccccc12 | 0.847 (inactive) | 0.59 | 7750 | 9150 | -0.276 (inactive) | 0.135 | 0.555 (inactive) | – | – | – |
| CNC1CCC(c2ccc(Cl)c(Cl)c2)c2ccccc21 (stereo unspecified) | 0.897 (inactive) and 0.972 (inactive) | 1.54 and 0.385 | 3400 and 7100 | 3800 and 7300 | -0.116 (inactive) | -0.231 | -1.88 (inactive) | – | – | – |
| Cc1ncsc1-c1ccn(CC(=O)Nc2ccnn2Cc2cccs2)n1 | 0.798 (inactive) | 1.89 | 6540 | 8190 | -0.383 (inactive) | -0.375 | -0.525 (inactive) | – | – | – |
| CC(O)c1cn(C2CCN(c3ncnc4nc[nH]c34)CC2)nn1 (stereo unspecified) | 0.902 (inactive) | 1.71 | 9250 | 10300 | 0.294 (inactive) | -0.198 | -0.55 (inactive) | – | – | – |
